In the library only some 6.5% were active in any assay of this set; here they are far more common.
Marburg entry inh: blocks Marburg virus binding to or entry into cells | AID 540276 | Marburg virus pseudotyped entry inhibition, cell reporter | Potency, µM (doses to about 37.8 µM), without a hit: top-dose activity change, negative = inhibition, actives largely listed as inhibitors | actives 1.8% (n = 300,000); calls by dose curve; tested in HEK293 cells; also: potency is read from the fitted curve at half-maximal effect
LASV entry inh: Lassa virus entry inhibition | actives 1.2% (n = 300,000) | Potency, µM (highest dose often 37.9 µM), for the others: top-dose activity change, negative = inhibition, hits mostly inhibitors | Lassa virus pseudotype entry inhibition, cell reporter | AID 540256; calls by dose curve; tested in HEK293 cells; also: potency is read from the fitted curve at half-maximal effect; nearly all actives have a fitted effect of over 50% in size
HCMV antiviral: human cytomegalovirus inhibition; HFF cells, HCMV-luciferase reporter, 72 h; stronger effect = lower value; activity change, negative = inhibition, % at 57.5 µM; actives 4.5% (n = 410,000); in the data active = activity change below about -60%; inconclusive = no clear call, values can overlap the other calls; inactive = above about -39%
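Two-dose cell screen: HFF monolayers treated with compounds and infected with luciferase-expressing HCMV at 1 PFU/cell, 72 h at 37C, then lysed for luciferase measurement.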
Vaccinia mCherry: inhibitors of vaccinia virus infection (mCherry reporter signal); Potency, µM (series often up to 36.5 µM), without a hit: at the top dose activity change, negative = inhibition, most hits filed as inhibitors; Vaccinia virus mCherry reporter infection, fluorescence; actives 0.63% (n = 310,000); calls by dose curve; tested in A549 cells; also: potency is read from the fitted curve at half-maximal effect; nearly all actives have a fitted effect of over 35% in size
VACV Venus inh: vaccinia inhibition (Venus reporter) | Vaccinia virus Venus reporter expression, fluorescence | Potency, µM (highest dose often 36.5 µM), for the others: at the top dose activity change, negative = inhibition, most hits filed as inhibitors | actives 0.46% (n = 330,000); calls by dose curve; tested in A549 cells; also: potency is read from the fitted curve at half-maximal effect; nearly all actives have a fitted effect of over 30% in size
FMDV antiviral: foot and mouth disease virus antiviral activity. Potency, µM (highest dose often 57.9 µM), for the others: top-dose activity change, negative = inhibition, most hits filed as inhibitors. actives 1.2% (n = 410,000). FMDV antiviral cell-based qHTS; calls by dose curve; tested in HEK293T cells; also: read-out not given here; potency is read from the fitted curve at half-maximal effect; nearly all actives have a fitted effect of over 45% in size
* marks the source's active call; other numbers are inactive results; [ ] = dose if it differs, or a comment. % is scaled to controls: 0 for no effect and ±100 for the full control effect.

Screening CCCCCc1c(C)nc(Nc2ccc(F)cc2)[nH]c1=O returned Marburg entry inh inconclusive, LASV entry inh -7%, HCMV antiviral -70*, Vaccinia mCherry inactive, VACV Venus inh -18% and FMDV antiviral inconclusive.
`C=CCNC(=S)/N=c1\sccn1C` gave Marburg entry inh -2%, LASV entry inh inconclusive, HCMV antiviral 27 and FMDV antiviral 25%.
Screening O=C(CSc1nc2ccccc2c(=O)[nH]1)Nc1ccc([N+](=O)[O-])cc1 returned Marburg entry inh inconclusive, LASV entry inh inconclusive, HCMV antiviral -31, Vaccinia mCherry inconclusive, VACV Venus inh 20µM* and FMDV antiviral inconclusive.
For Cc1nn(C)c(C)c1NC(=O)COc1ccc(Cl)cc1Br the results were Marburg entry inh inconclusive, LASV entry inh inconclusive, HCMV antiviral -93*, Vaccinia mCherry inconclusive, VACV Venus inh -20% and FMDV antiviral inconclusive.
`CCN(CC)CCn1c(=N)n(CCOc2ccccc2Cl)c2ccccc21` gave Marburg entry inh inconclusive, LASV entry inh inconclusive, HCMV antiviral -99*, Vaccinia mCherry inconclusive, VACV Venus inh inconclusive and FMDV antiviral inconclusive.
`Cc1ccc2c(=O)cc(C(=O)Nc3ccc(S(=O)(=O)N4CCCCCC4)cc3)oc2c1C` gave Marburg entry inh 22%[46.1 µM], LASV entry inh -2%[46.1 µM], HCMV antiviral 11, Vaccinia mCherry -12%, VACV Venus inh -12% and FMDV antiviral -8%.
COc1ccc(-c2ccnc3c2c(=O)n(C)c(=O)n3C)cc1OC was read as Marburg entry inh 3%[46.1 µM], LASV entry inh 13%[46.1 µM], HCMV antiviral -6, Vaccinia mCherry -7%, VACV Venus inh -1% and FMDV antiviral -10%.
For Cc1cc(C)c2nc(N3CCC(C(=O)NCC4CCCO4)CC3)sc2c1 (stereo unspecified) the results were HCMV antiviral 51, Vaccinia mCherry -5%[7.34 µM], VACV Venus inh -1%[7.34 µM] and FMDV antiviral -16%.
Screening Oc1ccccc1N=Cc1c(O)ccc2ccccc12 returned Marburg entry inh -13%[46.1 µM], LASV entry inh -5%[46.1 µM], HCMV antiviral -70*, Vaccinia mCherry -21%, VACV Venus inh -22% and FMDV antiviral -1%.
`CC(=O)N[C@H](Cc1c[nH]c2ccccc12)C(N)=O` gave Vaccinia mCherry inactive, VACV Venus inh -10% and FMDV antiviral -7%.
For Cc1n[nH]c(=O)c2c(NC(=O)CSc3nnnn3-c3ccc(O)cc3)oc(C)c12 the results were Marburg entry inh inconclusive, LASV entry inh 16%, HCMV antiviral -67*, Vaccinia mCherry inactive, VACV Venus inh -6% and FMDV antiviral -7%.
`Cc1cccc2sc(NNC(=O)c3ccc(S(=O)(=O)N4CCc5ccccc5C4)cc3)nc12` gave Marburg entry inh inconclusive, LASV entry inh inconclusive, HCMV antiviral -105*, Vaccinia mCherry inconclusive, VACV Venus inh inconclusive and FMDV antiviral inconclusive.
Brc1ccc(-c2ccc(/C=N/Nc3nncc(-c4ccccc4)n3)o2)cc1 was read as Marburg entry inh 14%, LASV entry inh -15%, HCMV antiviral inconclusive, Vaccinia mCherry inactive, VACV Venus inh -6% and FMDV antiviral -7%.
For O=C(O)c1ccccc1-c1oc2cc(O)ccc2c(=O)c1Oc1ccccc1 the results were FMDV antiviral 0%.
Screening CCOC(=O)c1c(-c2ccc(OC)cc2)oc2ccc(OC(=O)N(C)C)cc12 returned Marburg entry inh 18µM*, LASV entry inh inconclusive, HCMV antiviral -21 and FMDV antiviral inconclusive.
`COC(=O)C(CCSC)NC(=O)C1CCN(c2ncnc3c2nc2n3CCCCC2)CC1` (stereo unspecified) gave LASV entry inh 7%[46.1 µM], HCMV antiviral -100*, Vaccinia mCherry inactive, VACV Venus inh -7% and FMDV antiviral 16%.
Screening Cc1cccc(C(=O)Nc2nnc(-c3ccncc3)o2)c1 returned Marburg entry inh inconclusive, LASV entry inh 0%[46.1 µM], HCMV antiviral 19, Vaccinia mCherry -5%, VACV Venus inh -5% and FMDV antiviral 13%.
CCOc1ccc(OCC)c(NC(=O)C(NS(=O)(=O)c2cccs2)c2ccccc2)c1 (stereo unspecified) was read as Marburg entry inh 30%[46.1 µM], LASV entry inh -24%[46.1 µM], HCMV antiviral 14, Vaccinia mCherry -23%, VACV Venus inh -20% and FMDV antiviral -10%.
For COCOc1ccc(Br)cc1C(=O)C=Cc1ccc2c(c1)OCO2 the results were Marburg entry inh 6%[14.2 µM].
For CC(O)(COc1ccccc1)c1ccc2c(c1)CN(Cc1cccnc1)CCO2 (stereo unspecified) the results were Vaccinia mCherry -19%, VACV Venus inh -5% and FMDV antiviral -19%.
Cc1ccc(NC(=O)c2ccccc2NS(=O)(=O)c2ccc(Cl)s2)cc1 was read as Marburg entry inh 10µM*, LASV entry inh inconclusive, HCMV antiviral -98*, Vaccinia mCherry inconclusive, VACV Venus inh inconclusive and FMDV antiviral 35%.
CC1(C)CC[C@]2(C(=O)n3ccnc3)CC[C@]3(C)[C@H](C(=O)C=C4[C@@]5(C)C=C(C#N)C(=O)C(C)(C)[C@@H]5CC[C@]43C)[C@@H]2C1 was read as Marburg entry inh 2.5µM*, LASV entry inh 2.5µM*, HCMV antiviral -101*, Vaccinia mCherry -3%, VACV Venus inh -16% and FMDV antiviral 1.4µM*.
`CC(C)C[C@H](NC(=O)C1OC1C(=O)O)C(=O)NCCCCN=C(N)N` (stereo partly specified) gave Marburg entry inh 4.1µM* and LASV entry inh inconclusive.
Screening CCC[C@H]1[C@H](N(Cc2cccs2)Cc2cccs2)CC[C@@]23CCCN2C(=O)CCC[C@@H]13 returned HCMV antiviral 18.
For CNc1ncn(-c2c(C)cccc2C)c(=O)n1 the results were HCMV antiviral -99*.
For COC(=O)c1cc2sccc2n1Cc1nc(-c2ccc(OC)cc2)oc1C the results were Marburg entry inh inconclusive, LASV entry inh inconclusive, HCMV antiviral -61*, Vaccinia mCherry -15% and VACV Venus inh 0%.
Screening O=C(NCc1ccccc1)c1cc(C2CCCCN2S(=O)(=O)c2ccccc2)on1 (stereo unspecified) returned HCMV antiviral -19, Vaccinia mCherry 28%, VACV Venus inh -8% and FMDV antiviral 1%.
Screening CCOC(=O)c1c(-c2ccccc2)nc2ccccn12 returned Marburg entry inh 3%, LASV entry inh inconclusive, HCMV antiviral -63* and FMDV antiviral -29%.
COCCN1C(=O)Cc2c1nc(N)c1c(N)nc(N3CCN(c4ccc(F)cc4)CC3)c(C#N)c21 was read as HCMV antiviral inconclusive and FMDV antiviral -15%.
Screening Cc1c(C(=O)C(=O)NCCC2=CCCCC2)c2ccccc2n1C returned Marburg entry inh 4%, LASV entry inh 12%, HCMV antiviral -62*, Vaccinia mCherry -12%, VACV Venus inh -9% and FMDV antiviral 20%.

Assay outcomes (PubChem)
